We go through 18 compounds from PubChem BioAssay.

Calls of active or inactive are those of the source.

Assay [1] relates to PRMT1 (protein arginine N-methyltransferase 1). The experiment in a line: PRMT1 binders on small-molecule microarrays, primary screen, biochemical, small-molecule microarray, 635 nm fluorescence (AID 1088).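 Also: binding of Prmt1 protein to compounds spotted on small-molecule microarray slides.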 To be noted: small-molecule microarray binding, higher = more signal.
Assay [2] in a line: yeast growth modulation, basal conditions, primary screen, YJM789 clinical isolate, OD600, 24 h (AID 1089).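 Also: growth of clinical yeast isolate S. cerevisiae YJM 789 seeded 1000 cells per well; test concentration not given here.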 As to conditions: S. cerevisiae YJM789 growth, higher = more signal, called active from +8 up or from −8 down.
Assay [3] can be described thus: fission yeast growth modulation, primary screen, strain 972, OD600, 24 h, no modulator (AID 1090).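 Also: basal condition with compound alone and no growth modifier present; test concentration not given here.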 As to conditions: S. pombe 972 growth, higher = more signal, called active from +8 up or from −8 down.
Assay [4] can be described thus: S. cerevisiae growth modulation with rapamycin, primary screen, strain BY4716, OD600, 96 h (AID 1091). Also: test concentration not given here. As to conditions: higher = more signal, called active from +8 up or from −8 down.
The target in assay [5] is Torsin-1A-interacting protein 2 (Homo sapiens) (UniProt Q8NFQ8). Briefly: LULL1 binders on small-molecule microarray, primary screen, cell lysate, human LULL1 lysate, 635/667 nm fluorescence (AID 1092).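 Also: probe is lysate of COS7 cells overexpressing human LULL1; score merges per-feature 667 nm fluorescence with signal-to-noise.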 To be noted: hLULL1 lysate binding, 635 nm fluorescence, higher = more signal.
Assay [6] can be described thus: E. coli growth modulation, two-sided OD650, primary screen, E. coli filamentation project, strain DRC41, 24 h (AID 1093).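 Also: MC1000 strain lacking acrAB efflux and sulA so SOS filamentation is blocked; test concentration not given here.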 To be noted: OD650, 24 h, higher = more signal, called active from +8 up or from −8 down.
A short description of assay [7]: small-molecule microarray binders of probe aLefty2, primary screen, biochemical, biotinylated probe, 635/667 nm fluorescence (AID 1094).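 Also: score merges spot fluorescence near 667 nm with spot signal-to-noise ratio.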 As to conditions: higher = more signal.
The subject of assay [8] is Noggin (protein binding on small-molecule microarray). Briefly: Noggin binders on small-molecule microarray, primary screen, biochemical, 635/667 nm fluorescence (AID 1095).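 Also: score merges 667 nm feature fluorescence with signal to noise over triplicate slides.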 As to conditions: 635 nm fluorescence, higher = more signal.
Assay [9] has as its target Neurogenic locus notch homolog protein 3 (Homo sapiens) (UniProt Q9UM47). Briefly: NOTCH3 binders on small-molecule microarray, primary screen, biochemical, 635/667 nm fluorescence (AID 1096). As to conditions: NOTCH3 binding, 635 nm fluorescence, higher = more signal.
The nature of assay [10]: small-molecule microarray binders of probe aEGFR, primary screen, biochemical, biotinylated probe, 635/667 nm fluorescence (AID 1097).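 Also: probe is a biotinylated anti-EGFR antibody binding compounds printed on slides; score combines fluorescence near 667 nm and signal to noise of each spot.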 As to conditions: higher = more signal.

Torsin-1A-interacting protein 2 (Homo sapiens), sequence (Q8NFQ8 whole entry, looked up): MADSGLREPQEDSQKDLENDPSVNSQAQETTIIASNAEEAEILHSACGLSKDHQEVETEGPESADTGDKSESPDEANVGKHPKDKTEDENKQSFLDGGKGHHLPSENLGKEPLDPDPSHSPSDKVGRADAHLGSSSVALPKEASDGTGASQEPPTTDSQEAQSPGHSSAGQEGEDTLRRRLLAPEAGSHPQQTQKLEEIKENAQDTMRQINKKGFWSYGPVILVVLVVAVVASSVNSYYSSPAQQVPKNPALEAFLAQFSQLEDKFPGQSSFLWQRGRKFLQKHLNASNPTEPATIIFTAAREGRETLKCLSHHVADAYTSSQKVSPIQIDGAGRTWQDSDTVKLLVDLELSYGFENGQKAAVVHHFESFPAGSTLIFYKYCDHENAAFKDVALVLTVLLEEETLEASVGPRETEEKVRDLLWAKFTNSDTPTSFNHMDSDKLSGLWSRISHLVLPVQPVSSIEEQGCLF
Neurogenic locus notch homolog protein 3 (Homo sapiens), sequence (Q9UM47 whole entry, looked up): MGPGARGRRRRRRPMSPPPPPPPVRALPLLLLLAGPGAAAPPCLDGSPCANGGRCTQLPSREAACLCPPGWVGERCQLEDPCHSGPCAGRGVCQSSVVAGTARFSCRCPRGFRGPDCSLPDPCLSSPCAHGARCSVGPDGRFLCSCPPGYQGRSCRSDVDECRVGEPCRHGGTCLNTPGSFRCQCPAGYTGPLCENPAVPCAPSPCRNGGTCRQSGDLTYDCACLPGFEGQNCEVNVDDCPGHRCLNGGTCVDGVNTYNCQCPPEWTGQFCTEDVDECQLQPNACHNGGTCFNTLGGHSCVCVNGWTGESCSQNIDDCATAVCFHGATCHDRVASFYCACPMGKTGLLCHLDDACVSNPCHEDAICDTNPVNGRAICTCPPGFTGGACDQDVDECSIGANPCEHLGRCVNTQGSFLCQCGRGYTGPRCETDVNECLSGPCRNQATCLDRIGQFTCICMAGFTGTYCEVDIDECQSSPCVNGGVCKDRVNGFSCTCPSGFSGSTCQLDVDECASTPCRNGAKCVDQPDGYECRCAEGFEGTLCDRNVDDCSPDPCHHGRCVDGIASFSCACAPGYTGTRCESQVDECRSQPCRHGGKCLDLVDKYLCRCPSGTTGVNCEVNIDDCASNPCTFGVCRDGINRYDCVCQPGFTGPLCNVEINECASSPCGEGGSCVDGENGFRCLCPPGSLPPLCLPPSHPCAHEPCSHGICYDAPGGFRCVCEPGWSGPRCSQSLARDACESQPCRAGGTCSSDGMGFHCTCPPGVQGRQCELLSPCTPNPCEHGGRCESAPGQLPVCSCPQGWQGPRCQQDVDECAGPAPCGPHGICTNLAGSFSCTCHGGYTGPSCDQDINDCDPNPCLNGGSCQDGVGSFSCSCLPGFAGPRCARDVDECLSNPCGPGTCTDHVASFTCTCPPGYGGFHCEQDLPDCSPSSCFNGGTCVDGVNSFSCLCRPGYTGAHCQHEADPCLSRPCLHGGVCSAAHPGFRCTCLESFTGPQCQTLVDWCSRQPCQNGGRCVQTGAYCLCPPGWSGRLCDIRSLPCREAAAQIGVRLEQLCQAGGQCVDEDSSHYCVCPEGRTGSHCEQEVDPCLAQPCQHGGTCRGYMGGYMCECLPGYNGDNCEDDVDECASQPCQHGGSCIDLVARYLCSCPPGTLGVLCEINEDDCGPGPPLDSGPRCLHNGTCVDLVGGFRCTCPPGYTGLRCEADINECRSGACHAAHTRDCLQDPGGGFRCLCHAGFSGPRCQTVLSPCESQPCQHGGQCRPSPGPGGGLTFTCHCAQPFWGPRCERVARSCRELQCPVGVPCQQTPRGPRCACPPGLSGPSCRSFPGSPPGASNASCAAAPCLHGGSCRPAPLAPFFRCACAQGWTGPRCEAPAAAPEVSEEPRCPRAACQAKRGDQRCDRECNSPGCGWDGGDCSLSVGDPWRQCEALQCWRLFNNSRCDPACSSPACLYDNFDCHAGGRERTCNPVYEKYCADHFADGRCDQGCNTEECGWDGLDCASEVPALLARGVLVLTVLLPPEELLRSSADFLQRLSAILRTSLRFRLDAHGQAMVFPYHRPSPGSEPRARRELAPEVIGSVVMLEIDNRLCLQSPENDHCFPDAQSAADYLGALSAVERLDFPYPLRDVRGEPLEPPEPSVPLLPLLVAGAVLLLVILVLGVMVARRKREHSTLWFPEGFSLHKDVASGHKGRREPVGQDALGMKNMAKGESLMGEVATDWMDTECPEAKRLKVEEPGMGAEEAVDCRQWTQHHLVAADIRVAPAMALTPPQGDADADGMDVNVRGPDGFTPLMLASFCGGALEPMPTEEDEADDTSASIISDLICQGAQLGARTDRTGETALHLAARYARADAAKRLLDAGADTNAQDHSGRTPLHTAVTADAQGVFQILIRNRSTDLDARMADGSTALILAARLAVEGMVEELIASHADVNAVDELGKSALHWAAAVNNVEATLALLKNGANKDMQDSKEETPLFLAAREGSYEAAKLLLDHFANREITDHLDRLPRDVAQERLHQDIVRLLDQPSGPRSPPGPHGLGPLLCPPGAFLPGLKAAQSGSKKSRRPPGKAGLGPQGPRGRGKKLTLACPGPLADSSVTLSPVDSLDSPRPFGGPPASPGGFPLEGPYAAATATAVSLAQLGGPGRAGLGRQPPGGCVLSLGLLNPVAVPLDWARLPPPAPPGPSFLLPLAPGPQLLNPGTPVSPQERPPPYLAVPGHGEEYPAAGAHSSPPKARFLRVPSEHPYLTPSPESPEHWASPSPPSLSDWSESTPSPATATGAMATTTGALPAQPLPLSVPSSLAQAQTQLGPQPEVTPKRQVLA

For `CC(C)C[C@@H]1NC(=O)[C@H]2C[C@@H](C(=O)NCCCCCCN(C)C)[C@@H](c3ccc(O)cc3)N2C1=O`, the composite z-score in [1] is 1.56; in [5], 3.1; in assay [7], 0.0829; in assay [8] it was 0.248; in [9], 1.14; in [10], 0.122. For the same compound, the z-score in assay [2] is -0.924 (inactive); in assay [3] it was -0.48 (inactive); in [4], -0.734 (inactive); in assay [6] it was -0.613 (inactive).
For the compound `COCCOC(=O)N1C(=O)[C@@]2(c3ccccc31)[C@H](c1ccc(O)cc1)N1[C@H](c3ccccc3)[C@H](c3ccccc3)OC(=O)[C@H]1[C@@H]2C(=O)NC[C@H](O)c1ccccc1`, the composite z-score in assay [1] was 1.51; in assay [5], 2.98; in assay [7] it was -0.23; in assay [8], 0.399; in [9], 0.669; in assay [10] it was -0.165. The z-score in assay [2] is 0.385 (inactive); in assay [3], -0.238 (inactive); in [4], 2.73 (inactive); in assay [6] it was 0.505 (inactive).
Turning to `C=CC[C@@]1(C(=O)N(C)C)N=C(c2ccc(OCCCO)cc2)O[C@@H]1c1ccccc1N=[N+]=[N-]`, the composite z-score came out at 1.55 in [1]; 3.57 in assay [5]; 0.193 in assay [7]; 1.07 in [8]; 1.06 in assay [9]; 0.276 in [10]. For the same compound, the z-score in [2] is -0.431 (inactive); in [3], -0.0481 (inactive); in assay [4] it was -0.0865 (inactive); in [6] it was 0.724 (inactive).
With `COC(=O)c1c(CC[C@@H](CO)NC(=O)N[C@H](Cn2cc(Cc3ccccc3)nn2)C(C)C)oc(C(C)=O)c1C(=O)OC`, the composite z-score in assay [1] is 1.08; in assay [5] it was 1.08; in assay [7], -0.166; in assay [8], 0.493; in assay [9], 0.39; in assay [10], -0.145. The z-score was -0.178 (inactive) in [2], -0.787 (inactive) in [3], 0.158 (inactive) in [4] and 0.918 (inactive) in assay [6].
Turning to `COc1ccc([C@H]2OC[C@@H]3CC4(CC=CC4)C(=O)N32)cc1`, the composite z-score in assay [1] is 1.08; in assay [5], 1.24; in assay [7], -0.0171; in assay [8], 1.08; in assay [9] it was 0.527; in [10], 0.0376. Further, the z-score in [2] was -0.205 (inactive); in assay [3] it was 0.0197 (inactive); in assay [4], -0.451 (inactive); in [6], -0.472 (inactive).
`O=C1O[C@H](c2ccccc2)[C@H](c2ccccc2)N2[C@H]1[C@@H](C(=O)O)[C@]1(C(=O)Nc3ccc(C#CCCO)cc31)[C@H]2c1ccc(O)cc1`: the composite z-score was -0.685 in assay [1]; 0.782 in assay [5]; 0.541 in [7]; -0.228 in assay [8]; -0.557 in assay [9]; 0.186 in assay [10]. Moreover, the z-score is 0.396 (inactive) in assay [2], -0.228 (inactive) in assay [3], 0.385 (inactive) in assay [4] and 1.57 (inactive) in [6].
In the case of `CN(C)CCCC[C@@H]1NC(=O)[C@H]2C[C@@H](C(=O)NCCCCCNC(=O)CS)[C@@H](c3cccc(OCCO)c3)N2C1=O`, the composite z-score in assay [1] is 1.18; in assay [5] it was 2.79; in [7], 0.0144; in assay [8] it was 1.54; in assay [9] it was 0.534; in assay [10], -0.136. Moreover, the z-score was -1.14 (inactive) in assay [2], -1.3 (inactive) in [3], -0.296 (inactive) in assay [4] and -0.328 (inactive) in assay [6].
As for `Cc1ccc(C(C)CC(O)C2C=CC3C(=O)N(c4ccccc4)C(=O)C3N2Nc2ccc([N+](=O)[O-])cc2)o1` (stereo not given), the composite z-score in assay [1] turned out to be 1.55; in assay [5], 3.1; in [7] it was 0.157; in assay [8] it was 0.181; in assay [9], 1.1; in assay [10], 0.0807. Also, the z-score was 0.0574 (inactive) in [2], 0.593 (inactive) in assay [3], 1.31 (inactive) in [4] and -0.468 (inactive) in [6].
On to `COC(=O)[C@@]1(Cc2ccc(F)cc2)[C@@H]2[C@@H](CC(=O)[C@H]2CC(=O)C(=O)N(C)C)CN1C(=O)c1ccccc1`, for which the composite z-score came to 0.781 in assay [1]; 2.43 in assay [5]; 0.288 in [7]; 0.221 in assay [8]; 1.08 in assay [9]; 0.4 in [10]. Further, the z-score in [2] is 0.658 (inactive); in assay [3], 2.12 (inactive); in assay [4], 2.7 (inactive); in assay [6], -0.874 (inactive).
Consider `C#CCN(Cc1ccccc1Br)C(/C=C/c1ccccc1)CO` (stereo not given), for which the composite z-score in assay [1] was -0.69; in [5] it was 0.123; in assay [7] it was -0.144; in assay [8], -0.193; in assay [9] it was -0.598; in assay [10], -0.277. Moreover, the z-score in assay [2] is -2.9 (inactive); in assay [3], -19.4 (active); in assay [4], 0.934 (inactive); in [6], 0.556 (inactive).
Turning to `[N-]=[N+]=NCc1ccccc1[C@@H]1OC(c2ccc(OCCCO)cc2)=N[C@]1(CCS(=O)(=O)c1ccccc1)C(=O)NCCN1CCOCC1`, the composite z-score is 1.53 in assay [1]; 3.37 in [5]; 0.0542 in assay [7]; 1.78 in assay [8]; 1.04 in [9]; 0.208 in assay [10]. Moreover, the z-score in assay [2] was 0.36 (inactive); in [3], 0.517 (inactive); in assay [4], 0.766 (inactive); in assay [6], 0.283 (inactive).
Turning to `O=C1OCCC/C=C\[C@H]2OC34C=CCN(Cn5nnc6ccccc65)C(=O)[C@H]3N(CCCCCCO)C(=O)[C@@H]4C12` (stereo not given in full), the composite z-score in [1] is 0.827; in [5], 3.5; in assay [7], -0.181; in assay [8] it was -0.272; in [9], -0.269; in [10], -0.224. The z-score in assay [2] was -3.24 (inactive); in assay [3], -0.0541 (inactive); in [4], -1.28 (inactive); in assay [6] it was 2.87 (inactive).
Take `CN(C)CCCNC(=O)[C@@]1(C)c2ccccc2C(=O)N(Cc2cc(F)cc(C(F)(F)F)c2)[C@H]1c1ccc(CO)cc1`: the composite z-score in assay [1] was 0.936; in assay [5] it was 3.12; in [7], -0.203; in assay [8] it was -0.986; in [9], -0.604; in assay [10] it was -0.237. In addition, the z-score was -1.46 (inactive) in assay [2], -2.05 (inactive) in assay [3], -2.02 (inactive) in assay [4] and 0.0544 (inactive) in assay [6].
In the case of `COc1cc2c(cc1OC)CN(C(=O)[C@@H]1[C@H]3C(=O)O[C@H](c4ccccc4)[C@H](c4ccccc4)N3[C@H](c3ccc(O)cc3)[C@@]13C(=O)Nc1ccc(C#CC4(O)CCCCCC4)cc13)CC2`, the composite z-score in assay [1] was 1.55; in assay [5] it was 3.46; in assay [7] it was -0.232; in assay [8], 1.59; in [9], 1.08; in [10] it was 0.0685. In addition, the z-score in assay [2] was 0.739 (inactive); in [3] it was -0.0727 (inactive); in [4] it was 0.257 (inactive); in assay [6], 0.395 (inactive).
For the compound `COCCOC(=O)N1C(=O)[C@@]2(c3cc(C#Cc4ccc(OC)cc4)ccc31)[C@H](c1ccc(O)cc1)N1[C@H](c3ccccc3)[C@H](c3ccccc3)OC(=O)[C@H]1[C@@H]2C(=O)NC[C@H](O)c1ccccc1`, the composite z-score was 1.54 in assay [1]; 2.16 in assay [5]; -0.09 in [7]; 1.48 in assay [8]; 1.08 in assay [9]; 0.0209 in assay [10]. Also, the z-score in [2] was 1.5 (inactive); in assay [3], 0.217 (inactive); in assay [4] it was 2.82 (inactive); in assay [6] it was 0.873 (inactive).
As to `CCOC(=O)[C@H]1C/C=C/C[C@H](C(=O)OCC)C(=O)O[C@H]2[C@@H](OC)O[C@H](CO)[C@@H](OC(=O)Nc3ccc(C#N)cc3)[C@@H]2OC1=O`, the composite z-score in [1] was 0.595; in assay [5] it was 2.36; in assay [7], -0.162; in assay [8], 0.0435; in assay [9] it was 0.466; in [10], -0.382. For the same compound, the z-score is -1.87 (inactive) in assay [2], -1.11 (inactive) in assay [3], 32.1 (active) in assay [4] and 1.92 (inactive) in [6].
As to `Cc1ccc(S[C@]2(C(=O)NCC(C)C)CC(=O)N(Cc3cc(C(F)(F)F)cc(C(F)(F)F)c3)[C@@H]2c2ccc(CO)cc2I)cc1`, the composite z-score in assay [1] is 0.714; in assay [5], 0.736; in assay [7] it was 0.31; in assay [8] it was -2.5; in assay [9], -0.332; in [10] it was -0.0824. The z-score in assay [2] is -1.79 (inactive); in assay [3], -1.94 (inactive); in assay [4], 0.651 (inactive); in assay [6], -0.161 (inactive).
In the case of `COc1ccc([Si](C)(C)[C@H]2[C@H](CCO)O[C@@]3(C(=O)N(C)c4c(Br)cc(C)cc43)[C@@H]2C)cc1`, the composite z-score in assay [1] is 1.49; in assay [5] it was 1.04; in assay [7], -0.1; in [8], 0.76; in assay [9], 1.1; in assay [10], -0.0627. In addition, the z-score in assay [2] was 0.117 (inactive); in assay [3], -2.89 (inactive); in assay [4] it was 34 (active); in [6] it was 0.714 (inactive).
